This passage reports activation results from PubChem BioAssay AID743398 (Broad Institute, 2014).

Each structure is given as a SMILES string. The whole screen tested about 300,000 compounds, of which about 3,600 (1.2%) were called active. Cut-off read from the data, not from the text of the source: active = activation above about 30% (passing the limit was not always enough); inconclusive = no clear call, values can overlap the other calls. This excerpt belongs to a sample that is enriched for actives.

This test is described as follows: activation of beta-catenin signaling reporter – cell-based, plate reader, single point, primary screen (AID 743398).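 Note: 0% = neutral control wells and 100% = positive control wells.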 The conditions noted are these: Wnt/beta-catenin reporter cell assay, activator, at 9.35 µM, stronger effect = higher value.
Take `Brc1ccc2c(c1)CNCc1cnnn1-2`: the activation was -2.63% (inactive). The value for `COc1cc(OC)cc(C(=O)NCCN2CCC3(CC2)C(=O)NCN3c2ccccc2)c1` was 3.07% (inactive); that for `CC(Cc1ccccc1)NCCC(c1ccccc1)c1ccccc1` (stereo not given) was 42% (active); that for `CC(=O)NC(=O)NC(C)Cc1ccccc1` (stereo not given) was -4.37% (inactive). The value for `CC(Cc1ccccc1)NC=O` (stereo not given) was -1.03% (inactive).
